TDP1 block: inhibitors of human tyrosyl-DNA phosphodiesterase TDP1; Q9NUW8; AID 485290; 350,000 tested, 0.28% active; Potency, µM (titrated, usually from 130 µM), inactives show at the top dose activity change, negative = inhibition, actives largely listed as inhibitors; recombinant TDP1, AlphaScreen DNA substrate cleavage; note: nearly all actives have a fitted effect of over 40% in size
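Recombinant E. coli-expressed Tdp1 (1 nM) preincubated with compound 15 min at RT, then 5'-biotin/3'-phosphotyrosine-FITC DNA substrate (15 nM) added for 5 min. AlphaScreen beads (10 ug/ml) added, 10 min RT; tyrosine-FITC cleavage read as signal loss.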
RECQ1 inh: blocks DNA unwinding by human RECQ1; RECQ1 DNA unwinding, red fluorescence kinetic read; Potency, µM (doses to about 57.3 µM), for inactives: at the top dose activity, negative = inhibition, hits mostly inhibitors; 240,000 tested, 0.54% active;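 note: plate controls were vehicle for no effect and no enzyme for full effect; nearly all actives have a fitted effect of over 30% in size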
Target sequence (P46063 whole entry, looked up): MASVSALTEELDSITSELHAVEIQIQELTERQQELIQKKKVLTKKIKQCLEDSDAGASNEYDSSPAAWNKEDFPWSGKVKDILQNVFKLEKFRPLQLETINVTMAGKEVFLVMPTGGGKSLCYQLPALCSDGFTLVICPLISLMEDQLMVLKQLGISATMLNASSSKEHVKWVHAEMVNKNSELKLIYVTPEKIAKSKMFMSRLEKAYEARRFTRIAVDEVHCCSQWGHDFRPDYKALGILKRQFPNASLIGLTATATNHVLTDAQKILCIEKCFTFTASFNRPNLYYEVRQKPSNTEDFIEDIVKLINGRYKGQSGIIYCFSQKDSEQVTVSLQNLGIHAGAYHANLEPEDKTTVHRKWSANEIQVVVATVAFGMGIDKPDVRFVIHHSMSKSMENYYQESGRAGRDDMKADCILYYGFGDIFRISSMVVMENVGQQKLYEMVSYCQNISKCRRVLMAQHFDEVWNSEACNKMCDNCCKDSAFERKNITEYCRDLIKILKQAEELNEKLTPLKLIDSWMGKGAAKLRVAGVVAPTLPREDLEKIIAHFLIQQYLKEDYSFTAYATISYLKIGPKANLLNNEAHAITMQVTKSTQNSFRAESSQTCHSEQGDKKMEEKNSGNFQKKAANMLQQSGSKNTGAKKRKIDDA
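RECQ1T1 50 nM; forked duplex (20 bp + 30-nt ss tails) 200 nM, ATP 2 mM final; pH 8.0, 2 mM MgCl2, 2.5 ug/ml poly(dI-dC); 15 min compound preincubation; discontinuous kinetic read over 2 h at RT.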
APE1 inh-1: APE1 (human) endonuclease inhibition; P27695; recombinant APE1, TAMRA/BHQ-2 abasic DNA cleavage fluorescence; Potency, µM (highest dose often 65.8 µM), for the others: at the highest dose activity change, negative = inhibition, most hits filed as inhibitors; 350,000 tested, 0.35% active;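 note: plate controls were vehicle for no effect and reference inhibitor for full effect; nearly all actives have a fitted effect of over 55% in size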
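Compound pre-exposure to 0.75 nM APE1, 15 min at ambient temperature. Reaction initiated with 50 nM TAMRA/BHQ-2 THF substrate, read immediately in kinetic mode, 525 nm excitation, 598 nm emission.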
BLM inh-1: inhibitors of human Bloom syndrome helicase BLM | 350,000 tested, 0.2% active | P54132 | recombinant BLM DNA unwinding, fluorescence dequenching | Potency, µM (top dose mostly 56.1 µM), for the others: top-dose activity change, negative = inhibition, hits mostly inhibitors;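 note: plate controls were vehicle for no effect and no enzyme for full effect; nearly all actives have a fitted effect of over 35% in size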
L3MBTL1 inh: L3MBTL1 (human) inhibition | AlphaScreen L3MBTL1–H3K9me1 peptide binding | Potency, µM (doses to about 57.1 µM), for the others: at the highest dose activity, negative = inhibition, hits mostly inhibitors | 230,000 tested, 0.66% active; note: nearly all actives have a fitted effect of over 60% in size
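AlphaScreen assay: L3MBTL1 (50 nM final) was preincubated 30 min at room temperature with biotinylated H3(1-15)K9me1 peptide (75 nM final), then 30 min with library compounds; streptavidin donor and nickel chelate acceptor beads (10 ug/mL final) added, 30 min dark.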
KDM4E inh: JMJD2E (human) inhibition; B2RXH2; Potency, µM (top dose mostly 57.1 µM), inactives show top-dose activity change, negative = inhibition, usual class: inhibitors; AID 2147; 230,000 tested, 1.6% active; JMJD2E catalytic domain, FDH-coupled NADH fluorescence (FDH is formaldehyde dehydrogenase);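 note: 0% = wells with enzyme and -100% = buffer wells without enzyme; nearly all actives have a fitted effect of over 50% in size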
DNA dye displace: displaces fluorescent dye from DNA, flagging APE1 artifacts; shares compounds with APE1 inh-1; DNA fluorescent dye displacement counterscreen, fluorescence; Potency, µM (series often up to 28.5 µM), for inactives: top-dose activity change, negative = inhibition, usual class: inhibitors; 480 tested, 7% active; AID 2564;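 note: loss of thiazole orange fluorescence as the dye is displaced from duplex DNA; 0% = ThO with dsDNA and no compound and -100% = ThO without dsDNA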
EndoIV counter: counter-screen for APE1 inhibitors: inhibitors of E. coli endonuclease IV. 560 tested, 4% active. AID 2565. shares compounds with APE1 inh-1. Potency, µM (top dose mostly 27.1 µM), without a hit: at the highest dose activity change, negative = inhibition, usual class: inhibitors. E. coli Endo IV, fluorogenic AP-site DNA cleavage;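 note: plate controls were uninhibited enzyme wells for no effect and no enzyme buffer wells for full effect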
APE1 inh-2: confirmation of inhibitors of human APE1 endonuclease | shares compounds with APE1 inh-1 | purified APE1, fluorogenic abasic-site DNA cleavage | Potency, µM (doses to about 57.1 µM), for inactives: at the top dose activity change, negative = inhibition, most hits filed as inhibitors | 750 tested, 44% active | AID 2572; note: nearly all actives have a fitted effect of over 30% in size
APE1 FP inh: APE1 (human) DNA binding inhibition, fluorescence polarization. shares compounds with APE1 inh-1. APE1 binding to TAMRA-labelled double-stranded DNA, fluorescence polarization displacement. Potency, µM (series often up to 28.5 µM), for inactives: at the top dose activity, negative = inhibition, most hits filed as inhibitors. 480 tested, 7% active
BLM inh-2: confirmation of inhibitors of human Bloom syndrome helicase BLM. 220 tested, 40% active. Potency, µM, inactives show max response, negative = inhibition, hits mostly inhibitors. shares compounds with BLM inh-1. BLM DNA unwinding, fluorescence quenching, biochemical;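 note: strand separation dequenches TAMRA so unwinding raises red fluorescence; series mostly up to about 69 µM; nearly all actives have a fitted effect of over 45% in size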
* = called active by the depositor; i = inactive; ? = inconclusive; / = not tested or not shown; ! = repeats disagree; [ ] = another dose, or the depositor's remark. Shown is part of a subset that was picked to be rich in hits. Unless noted, calls come from the whole dose curve; as a rule, active = well fitted curve in the direction sought with a large enough effect; inconclusive = small, poorly fitted or top-dose-only effect, or another doubt; inactive = no such curve, though single readings can be large; an effect the other way counts as inactive or inconclusive. Unless noted, % is set by controls: 0 for no effect and ±100 for the full control effect; potency is the fitted concentration of half-maximal effect.

SMILES | TDP1 block | RECQ1 inh | APE1 inh-1 | BLM inh-1 | L3MBTL1 inh | KDM4E inh | DNA dye displace | EndoIV counter | APE1 inh-2 | APE1 FP inh | others
CCc1ccc(-n2c(C)cc(/C=N/NC(=O)c3ccncc3)c2C)cc1 | -2% | i | 8% | -11% | -27% | 4% | / | / | / | /
CC(=O)Nc1ccc(OCc2cccc(C3Nc4ccccc4C(=O)N3Cc3ccco3)c2)cc1 (stereo not given) | 0% | / | / | / | / | / | / | / | / | /
COC(=O)c1cc(=O)c(O)c2c(O)c(O)ccc2c1 | / | 8.9µM* | 1.3µM* | ? | / | 8.9µM* | / | -17%[57.1 µM] | 7.1µM* | / | BLM inh-2=?
CCc1ccc(NC(=O)CSc2nc(NS(=O)(=O)c3ccccc3)cc(=O)[nH]2)cc1 | / | 13µM* | 7.9µM* | 16µM* | ? | ? | 3% | 16% | -10%[24.4 µM] | 0% | BLM inh-2=3%
CC(C)Cn1c(N)c(C(=O)NCC2CCCO2)c2nc3ccccc3nc21 (stereo not given) | -11% | 14% | -7% | 8.9µM* | ? | ? | / | / | / | / | BLM inh-2=-10%
O=c1[nH][nH]c2c(N=Cc3ccccc3O)ccc(F)c12 | -9% | ? | 8.9µM* | 28µM* | 3.5µM* | -11% | / | / | / | / | BLM inh-2=?
COc1cc(-c2cc3n(C)c(C)c(CCC(=O)NC4CCC(C)CC4)c(=O)n3n2)cc(OC)c1OC (stereo not given) | 5% | / | / | -1% | / | / | / | / | / | /
CCCc1nc2ccccc2c(=O)n1-c1ccc(C(=O)OCC)cc1 | -4% | 8% | -3% | 7.9µM* | 8% | 0% | / | / | / | / | BLM inh-2=-6%
COc1cc(-c2ccc(N=Nc3ccc4c(S(=O)(=O)O)cc(S(=O)(=O)O)c(N)c4c3O)c(OC)c2)ccc1N=Nc1ccc2c(S(=O)(=O)O)cc(S(=O)(=O)O)c(N)c2c1O | ? | 4.5µM* | 1.4µM* | ? | / | 3.5µM* | / | 6.3µM*! | 1µM* | /
O=c1c(-c2ccc(F)cc2)nc2cnc(N3CCOCC3)nc2n1CCc1ccccc1 | / | -8% | -1% | 0% | / | / | / | / | / | /
O=C(O)c1cc2cc(F)ccc2[nH]1 | 89µM*! | 1% | -3% | -2% | -1% | ? | / | / | ? | /
O=C(Cn1nnc(-c2ccccc2)n1)NCC(=O)Nc1ccc(F)c(F)c1F | 0% | / | 25% | / | -1% | / | / | / | / | /
CCn1c(SCC(N)=O)nc2sc3c(c2c1=O)CCN(C)C3 | 0% | 7% | 5% | 0.71µM* | -8% | ? | / | / | / | / | BLM inh-2=10%
C1OCOCO1 | 15% | -18% | -2% | 5% | / | / | / | / | / | /
CSc1nc(NCCOC(C)=O)c(C#N)c(-c2ccc(C(C)(C)C)cc2)n1 | -5% | / | / | -7% | / | / | / | / | / | /
Nc1ccn([C@@H]2O[C@H](CO)[C@@H](O)C2O)c(=O)n1 (stereo not given in full) | -3% | -10% | -3% | 3% | / | 4% | -3%[57.1 µM] | 22%[57.1 µM] | -6% | 7%[57.1 µM]
Nc1ccccc1-n1c(=O)n(Cc2ccccc2F)c(=O)c2[nH]cnc21 | / | / | 65% | 2% | / | / | / | / | / | /
CC(=O)N1CCC(C(=O)Nc2ccccc2)(N(Cc2ccccc2)C(=O)c2cccnc2)CC1 | 3% | i | ? | -2% | 5% | -1% | -12% | -4% | -5%[24.4 µM] | ?
Cc1nc2ccc3nc(NC(=O)c4ccc5c(c4)OCCO5)sc3c2s1 | 89µM* | -3% | -3% | -9% | -13% | ? | / | / | ? | / | BLM inh-2=?
CC1(C)Cc2c(C#N)c(N3CCN(C(=O)c4ccccc4Cl)CC3)nc(-c3ccco3)c2CS1 | 1% | -21% | -11% | 14µM* | ? | ? | / | / | / | / | BLM inh-2=?
Cc1oc2ncnc(N3CCCCC3)c2c1C(=O)NCC1CCN(Cc2cccc(F)c2)CC1 | 3% | / | / | -1% | / | / | / | / | / | /
O=c1c2ccccc2sn1-c1cc(S(=O)(=O)N2CCOCC2)ccc1N1CCCCC1 | 1% | / | / | / | / | / | / | / | / | /
O=C(Cn1ncc2ccsc2c1=O)N1CCN(c2ccc(Cl)cc2)CC1 | -1% | / | / | -5% | / | / | / | / | / | /
O=C(Nc1ccc2oc(-c3ccncc3)nc2c1)c1ccc(F)cc1 | 79µM* | -5% | 5% | -18% | / | ? | / | / | ? | /
COc1ccnc(Oc2ccccc2)c1C(N)=O | / | i | -64% | -2% | -10% | 2% | -10% | 4% | -11%[24.4 µM] | ?
SMILES | TDP1 block | RECQ1 inh | APE1 inh-1 | BLM inh-1 | L3MBTL1 inh | KDM4E inh | DNA dye displace | EndoIV counter | APE1 inh-2 | APE1 FP inh | others
COc1ccc(C2=NN(CC(=O)NCCc3ccccc3)C(=O)CC2)cc1 | 0% | / | / | 2% | / | / | / | / | / | /
C=CCc1cccc2cc(C(=O)Nc3ccc(S(=O)(=O)Nc4nnc(CC)s4)cc3)c(=O)oc12 | 50µM* | -4% | ? | ? | 5% | -12% | / | / | 40µM* | /
C=CCc1cccc(/C=N/NC(=O)CNc2ccccc2)c1O | 8% | i | -8% | -1% | / | ? | / | / | / | /
N#C/C(=C\c1cc(O)c(O)c(O)c1)C(N)=O | / | -23% | 3.5µM* | ? | -88% | 1µM* | 4% | 160% | ? | 1%
O=C(Cn1c(=O)n(Cc2ccco2)c(=O)c2c3c(sc21)CCCCC3)Nc1ccccc1 | / | 13µM* | 11µM* | 20µM* | ? | ? | ? | -5% | ? | -1% | BLM inh-2=?
Cc1cc(N2C(=O)c3ccccc3C2=O)n[nH]1 | 0% | / | / | / | / | / | / | / | / | /
CC1CCc2nc3ccc(S(=O)(=O)N4CCC(C(=O)N5CCCCC5)CC4)cc3c(C(=O)O)c2C1 (stereo not given) | 7% | -4% | -2% | 2% | / | -16% | / | / | / | /
COc1ccc(OC)c(C2CC(=O)Nc3c2c(=O)n(C)c2ncnn32)c1 (stereo not given) | 3% | / | / | -2% | / | / | / | / | / | /

Assay outcomes deposited in PubChem by National Center for Advancing Translational Sciences (NCATS).
